AmpC inh no detg = inhibitors of E. coli AmpC beta-lactamase without detergent. P00811. AmpC nitrocefin hydrolysis, absorbance 480 nm, 0.0001% Triton. Potency, µM (titrated, usually from 57.1 µM), for the others: top-dose activity change, negative = inhibition, actives largely listed as inhibitors. actives 0.52% (n = 330,000);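 also: plate controls were no compound for no effect and no enzyme for full effect; nearly all actives have a fitted effect of over 20% in size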
Target sequence (P00811 whole entry, looked up): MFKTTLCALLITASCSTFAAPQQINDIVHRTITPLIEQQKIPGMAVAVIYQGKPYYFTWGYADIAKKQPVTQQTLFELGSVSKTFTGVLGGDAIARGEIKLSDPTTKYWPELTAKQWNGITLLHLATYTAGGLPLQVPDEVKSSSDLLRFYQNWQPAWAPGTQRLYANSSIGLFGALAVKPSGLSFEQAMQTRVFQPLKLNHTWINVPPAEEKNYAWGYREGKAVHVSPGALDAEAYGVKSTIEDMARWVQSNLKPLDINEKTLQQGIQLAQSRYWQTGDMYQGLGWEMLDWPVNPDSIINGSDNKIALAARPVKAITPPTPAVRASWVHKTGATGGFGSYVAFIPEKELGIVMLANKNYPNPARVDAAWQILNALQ
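AmpC (5.3 nM in the dispensed reagent) in 20 mM phosphate pH 7.0 with 0.01% (detergent screen) or 0.0001% Triton X-100 was preincubated with compounds for 15 min at room temperature. Nitrocefin was then added from an 800 uM solution, and hydrolysis was followed at 480 nm.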
Pf growth 48h = P. falciparum growth inhibition at 48 hours (one generation) | Potency, µM (top dose mostly 28.7 µM), inactives show at the top dose activity change, negative = inhibition, hits mostly inhibitors | AID 504832 | P. falciparum luciferase growth in erythrocytes, 48 h | actives 5.9% (n = 310,000)
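Firefly luciferase activity from engineered P. falciparum reports growth; inhibitors lower the luminescent signal. Cultures contained 2% hematocrit erythrocytes at 0.1% final parasitemia.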
AMA1-RON2 inh = inhibitors of Plasmodium falciparum AMA1-RON2 interaction; AlphaScreen AMA1-biotinylated RON2 peptide binding; Potency, µM (highest dose often 58.2 µM), for inactives: at the top dose activity change, negative = inhibition, hits mostly inhibitors; actives 0.2% (n = 360,000);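 also: 0% = vehicle wells and -100% = peptide control; nearly all actives have a fitted effect of over 45% in size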
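AMA1 (3D7) with his tag at 25 nM final met compounds first, then biotinylated RON2 peptide at 25 nM; detection used donor plus acceptor beads, 10 µg/mL apiece, read by AlphaScreen after 30 min at room temperature.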
Pf growth 96h = P. falciparum growth inhibition at 96 hours | P. falciparum luciferase reporter growth, 96 h | Potency, µM (highest dose often 28.7 µM), without a hit: at the top dose activity change, negative = inhibition, most hits filed as inhibitors | actives 6.9% (n = 320,000)
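Cell-based qHTS: luciferase-tagged P. falciparum in erythrocytes (2% hematocrit, 0.05% parasitemia final) incubated with compounds for 96 hours, 37 C, 5% CO2; luciferase detection reagent then added and luminescence measured.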
HCV inhibitor = blocks hepatitis C virus | Huh7.5.1 HCVcc-Cre infection, luciferase reporter, 44 h | Potency, µM (top dose mostly 41.8 µM), for inactives: at the highest dose activity change, negative = inhibition, most hits filed as inhibitors | actives 3.4% (n = 340,000) | AID 651820
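Infectious HCVcc-Cre (~0.5 moi) was added to cells just after compound, with cells seeded 4 h earlier at 1,000 per well. Luciferase activity after 44 h culture reported infection; substrate was incubated 15 min at room temperature before reading.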
AmpC inh detg = blocks E. coli AmpC beta-lactamase in detergent assay | Potency, µM (top dose mostly 114 µM), without a hit: at the top dose activity change, negative = inhibition, hits mostly inhibitors | AmpC hydrolysis of nitrocefin, absorbance 480 nm, 0.01% Triton | P00811 | actives 0.041% (n = 370,000) | AID 485294;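 also: 0% = no-compound wells and -100% = no-enzyme wells; nearly all actives have a fitted effect of over 25% in size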
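AmpC (5.3 nM in the dispensed reagent) in 20 mM phosphate pH 7.0 with 0.01% (detergent screen) or 0.0001% Triton X-100 was preincubated with compounds for 15 min at room temperature. Nitrocefin was then added from an 800 uM solution, and hydrolysis was followed at 480 nm.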
Starred values were filed as active, the others as inactive; ? = inconclusive; . = no result given; [ ] = remark or other dose. An excerpt weighted towards active compounds, which were near 11% of everything screened. Calls follow the shape of the dose curve; as a rule, active = well fitted curve in the direction sought with a large enough effect; inconclusive = small, poorly fitted or top-dose-only effect, or another doubt; inactive = no such curve, though single readings can be large; an effect the other way counts as inactive or inconclusive. Unless noted, % is scaled to controls: 0 for no effect and ±100 for the full control effect; potency is read from the fitted curve at half-maximal effect.

SMILES	AmpC inh no detg	Pf growth 48h	AMA1-RON2 inh	Pf growth 96h	HCV inhibitor	AmpC inh detg
C=CCC(CC=C)(CNC(=O)C(=O)Nc1ccc(Br)cc1)c1ccc(OC)c(OC)c1	.	.	.	.	.	-2%
O=C(Nc1ccc(Cl)cc1C(=O)Nc1ccncc1)c1ccco1	-1%	?	2%	.	11µM*	0%
Cn1c2c(c(=O)n(C)c1=O)C(c1cc(Br)ccc1F)CC(=O)N2 (configuration not stated)	.	.	.	.	.	-1%
C/C=C(\C)C(=O)NCCN1C2=NC[C@H](C(C)C)N2C[C@@H]1Cc1ccc(OC)cc1	8%	48%	148%	90%	5%	-6%
O=C(NCc1ccccc1)c1noc2c1CCCCC2	-8%	154%	35%	9.3µM*	.	-7%
O=C(NCc1ccc(F)cc1)C(=O)Nc1ccc2nc3n(c(=O)c2c1)CCCCC3	.	.	.	.	.	14%
CCCCCSc1nc2c(c(=O)[nH]c(=O)n2C)n1C(C)C	-20%	?	-1%	12µM*	-1%	?
Brc1ccc2[nH]c3c(N4CCc5ccccc5C4)ncnc3c2c1	-38%	1.7µM*	0%	.	3.5µM*	8%
O=C(O)c1cc(N=Nc2c(O)ccc3ccccc23)cc(C(=O)O)c1	-13%	?	-9%	?	11%	-11%
Cc1cc(C)c(Cn2cnc(-c3ccc([N+](=O)[O-])cc3)c2)c(C)c1	-22%	?	0%	?	11µM*	0%
CN1CCC(=C(c2ccccc2)c2ccc(Br)cc2)CC1	.	.	-4%	.	8.9µM*	.
CCCC1CCC(C(=O)Nn2cnc3ccccc3c2=O)CC1 (configuration not stated)	-23%	-18%	21%	2.1µM*	12%	?
Cc1ccc(S(=O)(=O)N2CCOCC2)cc1C(=O)OCC(=O)c1ccc[nH]1	-18%	?	-5%	?	11µM*	-3%
COc1cc(OC)c(NC(=O)C(Cc2ccccc2)NS(=O)(=O)c2cccc3nsnc23)cc1Cl (configuration not stated)	.	.	.	.	.	-6%
COc1cccc(Nc2nc(CN3CCOCC3)nc3sc4c(c23)CCCC4)c1	168%	15µM*	-8%[11.6 µM]	?	-9%	2%
COc1ccc(-c2nonc2NC(=O)c2oc3ccccc3c2C)cc1OC	-8%	?	0%	10µM*	-18%	-3%
CCCn1c(C)cc(/C=C(\C#N)C(=O)OCC(=O)N(CC)c2c(N)n(Cc3ccccc3)c(=O)[nH]c2=O)c1C	.	.	-7%[11.6 µM]	.	?	.
COc1ccc(CC(=O)Nc2ccc(-c3nnc(-c4ccccc4)o3)cc2)cc1OC	-2%	-5%	-10%	.	6%	-6%
COC(=O)c1cn(NC(=O)c2cnccn2)c(=O)c2ccccc12	-13%	9.3µM*	-54%	-10%	?	-12%
COc1ccc(COC(=O)C2=C(C)NC(=O)NC2c2ccc(F)cc2)cc1 (configuration not stated)	-2%	?	-5%	2.9µM*	?	2%
CSc1ccc(CNC(=O)CCc2c(C)nn(-c3ccc(N4CCCC4)nn3)c2C)cc1	.	.	.	.	.	-3%
C=CCN(c1ccccc1OC)S(=O)(=O)c1cccc(C(=O)Nc2nnc(C3CC3)s2)c1	-17%	10µM*	3%	9.3µM*	-18%	6%
COCCCN=C1NN=C(c2cc(C)n(-c3ccccc3F)c2C)CS1	70%	-40%	59%	-144%	?	-9%
Cn1c(=NC(=O)CS(=O)(=O)c2ccccc2)sc2cc([N+](=O)[O-])ccc21	-22%	12µM*	-3%	?	-12%	-11%
Oc1ccc(Cl)cc1CNCC1CCCCC1	-29%	1.9µM*	0%	12µM*	-15%	-10%
SMILES	AmpC inh no detg	Pf growth 48h	AMA1-RON2 inh	Pf growth 96h	HCV inhibitor	AmpC inh detg
CCC(C(=O)NC(C)(C)C)N(Cc1cccs1)C(=O)CNS(=O)(=O)c1ccccc1 (configuration not stated)	17%	2.3µM*	-1%	-25%	11%	0%
Cc1noc(-c2ccc(-c3noc(-c4ccc(Cl)cc4)n3)cc2)n1	.	.	.	.	.	-5%
CC(Nc1ncnc2nc[nH]c12)c1ccccc1 (configuration not stated)	-33%	?	33%	13µM*	-25%	?
c1ccc(CNc2ncnc3nc[nH]c23)nc1	-3%	11%	62%	0%	12%	-12%
Cc1cc2ccccc2c(=O)n1CC(=O)NCC(=O)N1CCCC1	-11%	4%	4%	12µM*	22%	-9%
COc1ccc(CCN2CC(C(=O)NCCc3cccc(F)c3)CCC2=O)cc1 (configuration not stated)	40%	0%	0%	12%	0%	-6%
CCOc1cc(-c2noc(CCCC(N)=O)n2)cc(Br)c1OC	75%	?	6%	?	?	?
CCc1cc2cc(C(=O)Nc3ccc(F)cc3)sc2s1	-6%	-2%	-7%	0.41µM*	-23%	?
COCc1oc2ccc(NS(=O)(=O)c3ccc(C)cc3)cc2c1C(=O)OC	.	.	.	.	.	-5%
Cc1c(C(=S)NC(=O)C2CC2)c(=O)n(-c2ccccc2)n1C	-31%	-30%	47%	15µM*	-9%	4%
Cc1ccc(CCNc2nc3c(S(=O)(=O)c4ccc(C)cc4)nnn3c3ccsc23)cc1	.	.	.	.	.	11%
COc1cc(S(=O)(=O)N(Cc2ccccc2)CC2CCCO2)ccc1-n1cnnn1 (configuration not stated)	84%	-9%	-1%	-2%	-1%	3%

High-throughput results (PubChem)
